Test results published in the supplement of paper PMC10338343.
± gives the standard deviation.

How the values were obtained:
[1] = tested on: MILI (PIWIL2) piRISC loaded with L1MC piRNA (26 nt); assay: pre-steady-state target cleavage rate (min^-1); guide: L1MC piRNA 5'p-UAACUAAAUACUAUGCAAGCUGUAGG; higher = faster piRNA-guided slicing of the target; conditions: auxiliary factor: 500 nM mouse GTSF1;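 note: 1 nM active piRISC with 0.1 nM target library at 33 °C single turnover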
Procedure, shortened: (§1)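 A burst-and-steady-state fit was used to obtain the pre-steady-state cleavage rate. The input data were sequencing reads of uncleaved targets, normalised to depth and to weakly complementary targets, from a […] transcribed, DNA-blocked target RNA library mixed with 1 nM active affinity-purified piRISC holding one synthetic guide, with or without 500 nM GTSF1 partner protein, in HEPES–potassium acetate buffer at 33 °C for 0–8 or 0–960 min. Three trials were pooled and k3 was capped at 0.0001 min^-1.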

[2] = tested on: EfPiwi piRISC loaded with L1MC piRNA (26 nt); assay: pre-steady-state target cleavage rate (min^-1); auxiliary factor: 500 nM Ephydatia muelleri Gtsf1; guide: L1MC piRNA 5'p-UAACUAAAUACUAUGCAAGCUGUAGG; MIWI and MILI are mouse PIWI proteins and EfPiwi is from a freshwater sponge; tags in brackets are library labels; higher = faster piRNA-guided slicing of the target
Procedure, shortened: as §1

Sequence	pre-steady-state target cleavage rate [1]	pre-steady-state target cleavage rate [2]
UCCUCCUACAGCUUGCAUAGUAAAUAGUAA	0.119 ± 0.025	0.00375 ± 0.0025
UCCUGGUACAGCUUGCUUAGUAUUAAGUUA	0.163 ± 0.041	0.00311 ± 0.0027
UCCUGGAACAGGUUGCAUAGUAUUUAGAUA	0.136 ± 0.025	0.00362 ± 0.0019
UCCUGGAUGUCGAACCAUAGUAUUUGUUA	–	< 0.0001
UCCUGGAUGUCGUUGCAAACUAUUUAGUUA	–	< 0.0001
UCCUGGAACAGCUUGCAAUAGUAUUUAGUUA	0.0492 ± 0.013	0.0183 ± 0.0054
UCCUCCUACAGCUAGCAUAGUAUUUAGAUA	–	0.00495 ± 0.0024
UCCUGGAUGUCGAUGCAAAGUAUUUUGUUA	–	< 0.0001
UCCUCCUACAGCUUCCAUAGUAUAUAGUUA	–	0.00246 ± 0.0022
UCCUGGUACAGCUUCCAUAGUAUUUAGAUA	–	0.00221 ± 0.0016
UCCUGGAUGUCGAACGAUAGUAUUUAGUUA	–	< 0.0001
UCCUCCUUCUGCUUGCAUAGUAUUUAGUUA	–	0.11 ± 0.028
UCCUGGUACAGCUAGCAUAGUAAUUAGUUA	–	0.00407 ± 0.0023
UCCUGGAUCAGGUUGCAUAGUUUUUAGUUA	–	0.00481 ± 0.0024
UCCUCCUACAGCUUGGAUAGUAUUUUGUUA	–	0.00565 ± 0.0022
UCCUCCUACACGAUGCAUAGUAUUUAGAAA	–	0.00369 ± 0.0021
UCCUGGAUCAGCUUGCAUAGUAUUUAGUAA	–	0.00774 ± 0.0024
UCCUGGAUCAGCUUGCAUAGUGUUUAGUUA	–	0.0156 ± 0.0035
UCCUGGAUGUCGAAGCUUAGUAUUUACUUA	–	< 0.0001
UCCUGGAUGAGCUUGCAUAGUAUUUAAGUUA	–	0.0082 ± 0.0031
UCCUGCUACAGCUUGCAUAGUAAUUAGAUA	–	0.00345 ± 0.0018

Sequence	pre-steady-state target cleavage rate [1]	pre-steady-state target cleavage rate [2]
UCCUGGAUGUGCUUGCAUAGUACUUUAGUUA	–	0.0126 ± 0.0061
UCCUCCUAGUGCUUGCAUAGUAUUUAGUAA	–	0.00468 ± 0.002
UCCUGGAUGUCGUUGGUAAGUAUUUAGUUA	–	< 0.0001
UCCUGCUACAGCUUGGCAUAGUAUUUAGUUA	–	0.00928 ± 0.0031
UCCUGGAUGUCGAACCAUUGAAUUUAGUUA	–	< 0.0001
UCCUGGAACAGCAAGCAUAGUAUUUAGUUA	–	0.00853 ± 0.0027
UCCUGGAUGAGCCUUGCAUAGUAUUUAGUUA	–	0.00885 ± 0.0032
UCCUGGAUGUCGAACGUUACUAUUUAGUUA	–	< 0.0001
UCCUGCUACAGCUUCCAUAGUAUUUAGAAA	–	0.00349 ± 0.0019
UCCUGGAUGUCGAACGUAAGUAUUUGGUUA	–	< 0.0001
UCCUGCUACAGGAAGCAUAGUAUUUAGUAA	–	0.00302 ± 0.0027
UCCUGCUUCAGCUUGCAAAGUAUUUAGUUA	–	0.0683 ± 0.018
UCCUGGAUGUGACUUGCAUAGUAUUUAGUUA	–	0.00497 ± 0.0028
UCCUGGAUGUCGAACGUAAUUAUUUAGUUA	–	< 0.0001
UCCUCCAACAGCUUGCAUAGUAUUUAGAUA	–	0.0051 ± 0.0023
UCCUGGAUGUCGAACCAUAGUAUUUAGUUC [g2:g15:cont:t1C]	–	< 0.0001
UCCUGGUACAGCUUGCAUAGUAUUAAGAUA	–	0.0058 ± 0.0028
UCCUGGUACACCUUGCAUAGUAUUUAGUUA	–	0.00345 ± 0.0027
UCCUGCUGCAGCUUGCAUAGUAUUUAGUUA	–	0.0729 ± 0.016
UCCUGGAUCAGCUUCCAUAGUAUUUAGAUA	–	0.00231 ± 0.0018
UCCUGGAUGUGCUUCCAUAGUAUUUAGAAA	–	0.00625 ± 0.0039

Sequence	pre-steady-state target cleavage rate [1]	pre-steady-state target cleavage rate [2]
UCCUGGAUCAGCUUCCAUAGUAUUUAGAAA	–	0.00474 ± 0.0027
UCCUGGAUGUCGAACGUUAGUAAAAAGUUA	–	< 0.0001
UCCUGCUGACAGCUUGCAUAGUAUUUAGUUA	–	0.0486 ± 0.013
UCCUGGUACAGCAAGCAUAGUAUUUAGUUA	–	0.00653 ± 0.0021
UCCUGGUACAGCUUGCAUAGUAAUUUGUUA	–	0.00282 ± 0.0025
UCCUCCUACAGCUUGCAUAGUAUUUAGUAA	–	0.0113 ± 0.005
UCCUCCUACAGGAUGCAUAGUAUUUAGUUA	–	0.0467 ± 0.011
UCCUCCUACAGCUUGCAUAGUAUUUAGGUUA	–	0.00552 ± 0.0017
UCCUGCUACAGCAUGCAUAGUUUUUAGUUA	–	0.00363 ± 0.0018
UCCUGGAUGUCGAACGAUACUAUUUUGUUA	–	< 0.0001
UCCUGCUACAGCUUGCAAAGUAUUUAGUUA	–	0.00608 ± 0.0019
UCCUGGAUGAGCCUGCAUAGUAUUUAGUUA	–	0.032 ± 0.011
UCCUGGAAGAGCUUGCAUAGUAUUUAGUUA	–	0.0725 ± 0.016
UCCUCCUACAGCUUCCAUAGUAUUUACAAA	–	0.00265 ± 0.0026
UCCUCCUACAGCUUGCAAAGUAUUUAGUUA	–	0.0392 ± 0.012
UCCUGGAUGUCGAACGUAAGUAUUUAAUUA	–	< 0.0001
UCCUGGAUGUCGAACCCUAGUAUUUAGUUA	–	< 0.0001
UCCUGGUACAGCUUGGUUAGUAUUUAGUUA	–	0.00478 ± 0.0032
UCCUGGAUGAGCUUGGAUAGUAUUUAGAAA	–	0.00463 ± 0.0034
UCCUGCUACAGCUUGCAUAGUAUAUUGUUA	–	0.00351 ± 0.0021
UCCUGGAUCAGCUUGUAUAGUAUUUAGUUA	–	0.104 ± 0.021
